Source: the supplement of paper PMC10338343
± gives the standard deviation.

Tested on: MILI (PIWIL2) piRISC loaded with piRNA #1 (26 nt)
Assay: pre-steady-state target cleavage rate (min^-1); guide: piRNA #1 5'p-UGAGGUAGUAGGUUGUAUAGUAUCCA; MIWI and MILI are mouse PIWI proteins and EfPiwi is from a freshwater sponge; tags in brackets are library labels; higher = faster piRNA-guided slicing of the target
Settings: auxiliary factor: 500 nM mouse GTSF1
How it was run: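 Active affinity-purified piRISC (1 nM) loaded with one synthetic guide was mixed with a transcribed, DNA-blocked target RNA library (0.1 nM), with or without 500 nM GTSF1 partner protein, in HEPES–potassium acetate buffer at 33 °C for 0–8 or 0–960 min. Uncleaved targets were sequenced, normalised to depth and to weakly complementary targets, and pooled across three trials, with k3 capped at 0.0001 min^-1. The pre-steady-state cleavage rate was determined with a burst-and-steady-state fit.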

Row | Sequence | pre-steady-state target cleavage rate
1 | GGAGUGGAUACUUUACAACCUACAACCUCA | 0.0647 ± 0.0091
2 | GGAGACCUUACAAAACAACCUACUACCUCA | 0.00897 ± 0.0036
3 | GGAGACCUAUGAUAUCAAGCUACUACCUCA | 0.00559 ± 0.0019
4 | GGAGACCUAUGAUUACUACCUACUACCUCA | 0.00306 ± 0.0021
5 | GGAGACCUUAGUAUACAAGCUACUACCUCA | 0.174 ± 0.012
6 | GGAGACCUAUCAAUACAACGUACUACCUCA | 0.00874 ± 0.0028
7 | GGAGACCUUUCUAUACAACCUACUACCACA | 0.152 ± 0.018
8 | GGAGACCUUACUAUUCAACCUACUAGCUCA | 0.0771 ± 0.014
9 | GGAGACCUAUGUAUACAACCUACUACCAGA | 0.055 ± 0.009
10 | GGAGACCUAUGAUUACAACCUACCUACCUCA | 0.00646 ± 0.0028
11 | GGAGACCUAUGUUUAGAACCUACUACCUCA | 0.00346 ± 0.0023
12 | GGAGACCUAUGUAUACAACCUACUACCUGA | 0.0463 ± 0.008
13 | GGAGACCAUACUAUACAACCUCUACCUCA | 0.00997 ± 0.0029
14 | GGAGACGAUACAAUUCAACCUACUACCUCA | 0.147 ± 0.01
15 | GGAGACCUAUCUAUACUACCUACUACGUCA | 0.0241 ± 0.0069
16 | GGAGACCUAUGAAUACAACCUACUACCGCA | 0.00764 ± 0.003
17 | GGAGACCUAACUUUACAACCUACUACCACA | 0.109 ± 0.024
18 | GGAGACCUAUGAUAUGUUCCUACUUACCUCA | < 0.0001
19 | GGAGACCUUACUUUACAACCUACUUCCUCA | 0.0347 ± 0.011
20 | GGAGACCUUAUAUACAACCUACUACCUCA | 0.0314 ± 0.0072

Row | Sequence | pre-steady-state target cleavage rate
21 | GGAGACCUAUCAUACAACCUACUACCUCA | 0.0591 ± 0.0093
22 | GGAGACCUUACUAUUCAAGCUACUACCUCA | 0.235 ± 0.013
23 | GGAGAGGAUACUAUACAACCUACUGACCUCA | 0.077 ± 0.013
24 | GGAGACCUAUGUAUUGAACCUACUACCUCA | 0.00285 ± 0.0015
25 | GGAGACCUAUCUAAUCAACCUACUACCUCA | 0.0267 ± 0.0037
26 | GGAGACCUAUCUAUUCAACCUACUACCACA | 0.144 ± 0.022
27 | GGAGACCUAUCUAUUCUACCUACUACCUCA | 0.0569 ± 0.0086
28 | GGAGACCUAUGAUAACAACCUACUAGCCUCA | 0.00672 ± 0.0023
29 | GGAGACCUAUGAAUACAACCUAGCUACCUCA | 0.00489 ± 0.0025
30 | GGAGACCAUACUAUACAACCUACAAGCUCA | 0.0598 ± 0.015
31 | GGAGACCUAUGAUAUGUUGCUUGAACCUCA | < 0.0001
32 | GGAGACCUAUCUAUAGAACCUACUACCUCA | 0.0821 ± 0.013
33 | GGAGACGAUACUAUACAACUACUACCUCA | 0.0571 ± 0.0061
34 | GGAGAGGAUACUAUACUACCUACAACCUCA | 0.102 ± 0.0092
35 | GGAGACCUAUGAAUACAACCUACUACCUGCA | 0.00801 ± 0.004
36 | GGAGACCUAUGAUAUGUUGCUACUACCUUA | < 0.0001
37 | GGAGUGCAUUCUAUACAACCUACUACCUCA | 0.13 ± 0.011
38 | GGAGACCUAUGAUAUGUACCUACUACCUGA | < 0.0001
39 | GGAGACCUAACUAAACAACCUACUACCUCA | 0.0743 ± 0.017
40 | GGAGACCUAACUAAACAACCUAGUACCUCA | 0.0123 ± 0.0073
